Assay outcomes as filed in PubChem.
Shown are actives, neighbours in structure and some others; about 3.6% of the full set was active somewhere.
Peg3 promoter: reduces Peg3 promoter-driven luciferase expression in HeLa; HeLa PEG-Prom luciferase reporter, luminescence, overnight; inhibition, % at 20 µM; 360,000 tested, 1.7% active;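 active = inhibition of at least 50% at 20 µM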
HSP90 inh: inhibitors of HSP90 luciferase refolding in rabbit reticulocyte lysate; luciferase refolding luminescence, 3 h; 290,000 tested, 0.91% active; inhibition, % at 5.6 µM;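 active = inhibition above the screen-wide mean plus 3 SD, computed separately per campaign, cut at about 16% in these data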;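 note: inhibitors lower the luminescence because luciferase stays unfolded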
Mdm2-MdmX inh: human Mdm2/MdmX binding inhibition; O15151+Q00987; SaOS-2 split-luciferase Mdm2/MdmX complementation, luminescence; inhibition, % at 8 µM; 330,000 tested, 3% active; AID 485346;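 active = inhibition of at least 50% at 8 µM in the primary screen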
Target sequence (O15151 whole entry, looked up): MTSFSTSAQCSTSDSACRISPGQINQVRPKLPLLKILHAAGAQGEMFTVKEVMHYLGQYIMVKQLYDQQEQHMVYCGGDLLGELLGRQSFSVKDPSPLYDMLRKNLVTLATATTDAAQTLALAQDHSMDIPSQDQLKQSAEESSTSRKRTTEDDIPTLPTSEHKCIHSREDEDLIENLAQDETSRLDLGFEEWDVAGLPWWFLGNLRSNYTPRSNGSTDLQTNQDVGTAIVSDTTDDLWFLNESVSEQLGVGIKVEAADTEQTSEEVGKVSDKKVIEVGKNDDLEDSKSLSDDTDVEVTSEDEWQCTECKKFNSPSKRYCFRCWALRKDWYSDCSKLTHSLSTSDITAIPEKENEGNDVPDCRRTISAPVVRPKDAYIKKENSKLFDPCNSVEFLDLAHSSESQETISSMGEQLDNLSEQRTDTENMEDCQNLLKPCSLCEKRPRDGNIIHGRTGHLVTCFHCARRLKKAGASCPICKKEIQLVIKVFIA
Target sequence (Q00987 whole entry, looked up): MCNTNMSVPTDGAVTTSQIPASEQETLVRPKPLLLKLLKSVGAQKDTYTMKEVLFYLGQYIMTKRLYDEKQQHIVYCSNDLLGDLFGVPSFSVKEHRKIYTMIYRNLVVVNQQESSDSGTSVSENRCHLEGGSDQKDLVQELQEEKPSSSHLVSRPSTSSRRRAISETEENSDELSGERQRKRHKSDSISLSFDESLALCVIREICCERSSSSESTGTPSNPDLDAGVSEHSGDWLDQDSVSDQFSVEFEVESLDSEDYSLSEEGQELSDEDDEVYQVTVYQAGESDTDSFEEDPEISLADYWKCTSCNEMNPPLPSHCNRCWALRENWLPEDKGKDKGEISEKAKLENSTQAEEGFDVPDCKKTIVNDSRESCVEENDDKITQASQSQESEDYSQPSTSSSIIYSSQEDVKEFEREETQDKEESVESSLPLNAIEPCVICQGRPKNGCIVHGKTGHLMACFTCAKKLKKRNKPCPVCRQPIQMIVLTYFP
CF NFkB inh: inhibitors of cystic fibrosis induced NF-kB; KKLEB NF-kB-GFP reporter, PAF-induced, GFP fluorescence overnight; inhibition, % at 5 µM; 360,000 tested, 0.86% active;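 active = at least 50% inhibition at 5 µM, scaled per plate between neutral and stimulator controls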;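 note: PAF is a Pseudomonas aeruginosa culture filtrate used as stimulus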
KKLEB cytotox: counter-screen for CF NF-kB inhibitors: cytotoxicity. KKLEB CF airway cells viability, ATPlite luminescence, overnight; hits give low values; cells stimulated with P. aeruginosa culture filtrate. activity change (cytotoxicity), % at 5 µM. 360,000 tested, 0.36% active;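 active = corrected activity change at or below -50% at 5 µM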
LGR2 inh: blocks bursicon-induced cAMP signaling via Drosophila LGR2 | HEK293 LGR2, CRE-luciferase, bursicon-stimulated, 4 h | 380,000 tested, 0.35% active | AID 720647 | inhibition, % at 9.99 µM;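 active = drop in luminescence signal, shown as inhibition above about 50% in the replicate tests, limit read from the data, passing the limit was not always enough; inconclusive = probably only some replicates passing the limit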;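 note: agonist challenge used bursicon conditioned medium at about half maximal strength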
A number is an active result; – = inactive; ? = inconclusive; · = no result shown.

SMILES	Peg3 promoter	HSP90 inh	Mdm2-MdmX inh	CF NFkB inh	KKLEB cytotox	LGR2 inh
COc1ccc(-c2nnc(OC)c3ccccc23)cc1	–	–	–	–	–	–
O=[N+]([O-])c1ccc(Sc2ccncn2)c([N+](=O)[O-])c1	97	·	·	90	-55	?
COc1cc2nc(N3CCNCC3)nc(N)c2cc1OC	74	–	–	–	–	·
Cc1ccc(NC(=O)c2nc[nH]c2C(=O)Nc2ccc(C)cc2)cc1	–	–	–	–	–	·
Cc1c(C(=O)Nc2ccc(F)cc2)oc2ccc(S(=O)(=O)N3CCC4(CC3)OCCO4)cc12	55	–	–	–	–	·
CCc1c(C)nc2c(-c3ccccc3)c(-c3ccccc3)[nH]n2c1=O	53	–	–	–	–	–
CN1CCN(c2ccc(CNC(=O)c3cccc4c(-c5ccc(F)c(F)c5)coc34)cc2)CC1	73	·	·	–	–	·
COc1ccc(-c2n(CC(=O)OC3CC(C)CCC3C(C)C)c3ccccc3[n+]2C)cc1 (configuration not stated)	77.4	–	·	59.6	-53.8	–
O=S(=O)(Nc1cc(C(F)(F)F)ccc1N1CCOCC1)c1ccc2ccccc2c1	50.5	–	–	–	–	–
CCOC(=O)N1CCc2cc(OC)c(OC)c3c2c1cc1cc(OC)c(OC)cc13	51	·	·	–	–	–
CC=Cc1ccc2n(c1=O)C[C@H]1[C@H](CO)[C@@H](C(=O)NCC)[C@@H]2N1CCC(F)(F)F (mixture of isomers)	·	·	·	·	·	–
CN1CCN(c2ccc(CNC(=O)c3ccc(-c4ccc(F)c(F)c4)c4ccoc34)cc2)CC1	63	·	·	–	–	–
Cc1ccc(C2=NOC(=O)/C2=C\C=C\c2ccccc2)cc1	106	–	·	92	-61	–
O=C(Cc1ccncc1)NCC[C@@H]1CC[C@@H](NC(=O)Nc2cccc(F)c2)[C@@H](CO)O1	·	·	·	·	·	–
Cc1noc(C)c1S(=O)(=O)Nc1ccc2c(c1)C(=O)N([C@@H](C)CO)C[C@H](C)[C@H](CN(C)S(=O)(=O)c1ccc(Cl)cc1)O2	·	·	·	·	·	–
C=CCn1c(SC(F)F)nc2scc(-c3ccco3)c2c1=O	74	–	–	–	–	–
C/C(=N\N(Cc1ccccc1)c1ccccc1)c1ccncc1	–	–	–	58	-57	·
CO[C@@H]1CN(C)C(=O)c2cc(NC(=O)c3cc(C)on3)ccc2OC[C@H](C)N(C)C[C@@H]1C	·	·	·	·	·	–
COc1cccc(NC(=O)N2CC(=O)N3[C@H](CO)[C@@H](c4ccc(C#CCC5CCCC5)cc4)[C@H]3C2)c1	·	·	·	·	·	–
Cc1noc(C)c1NC(=O)N(C)C[C@@H]1OCCCC[C@H](C)Oc2ccc(NS(C)(=O)=O)cc2C(=O)N([C@@H](C)CO)C[C@H]1C	·	·	·	·	·	–
Cc1cc(NC(c2cccnc2)c2c(C)[nH]c3ccccc23)no1 (configuration not stated)	–	16.5	–	–	–	·
Nc1nc(N)c2cc(Sc3ccc(Cl)cc3)ccc2n1	104	·	·	–	–	–
CCn1c(SCC(=O)c2cc(OC)ccc2OC)nnc1-c1ccncc1	70.3	–	–	–	–	–
Cc1cc(NC(=O)COC(=O)c2ccccc2O)no1	–	·	–	–	–	–
O=C(C1CC1)N1CC(=O)N2[C@H](C1)[C@H](c1ccc(Br)cc1)[C@@H]2CO	·	·	·	·	·	–
SMILES	Peg3 promoter	HSP90 inh	Mdm2-MdmX inh	CF NFkB inh	KKLEB cytotox	LGR2 inh
C[C@H]1CN([C@@H](C)CO)C(=O)c2cccc(NC(=O)C3CCOCC3)c2O[C@@H]1CN(C)Cc1ccc(C(=O)O)cc1	·	·	·	·	·	–
COc1cc(C)c2sc3ccccc3c(=O)c2c1NCCN(C)C	100	·	·	–	–	–
Cc1[nH][nH]c(=O)c1C(c1c(C)[nH][nH]c1=O)c1cn(Cc2ccccc2Cl)c2ccccc12	56	–	·	68	–	–
O=C(NCC1CCCO1)C(c1cccs1)N(Cc1ccccc1Cl)C(=O)c1ccc(-c2ccccc2)[nH]1 (configuration not stated)	80.0	–	–	–	–	–
O=C(O)c1ccccc1NS(=O)(=O)c1cccc(-n2sc3ccccc3c2=O)c1	–	–	–	86.3	–	–
CCOc1ccc(C(=O)C(CN2CCOCC2)c2ccccc2)cc1 (configuration not stated)	82.5	–	·	–	–	–
C[C@@H]1CN([C@@H](C)CO)C(=O)c2cccc(NS(=O)(=O)c3ccccc3)c2O[C@H]1CN(C)Cc1ccccc1	·	·	·	·	·	–
O=C(C[C@@H]1CC[C@H]2NC[C@@H](O)COC[C@@H]2O1)NCCc1ccccc1	·	·	·	·	·	–
CCCC#Cc1ccc2c(c1)O[C@H](CN(C)C(=O)C1CCCCC1)[C@@H](C)CN([C@@H](C)CO)S2(=O)=O	·	·	·	·	·	–
CC(=O)N(/N=C1\Sc2ccccc2C1=O)c1ccccc1	–	–	·	–	–	·
OCCN(CCO)c1ccc(C(c2ccccc2Cl)c2ccc(N(CCO)CCO)cc2Cl)c(Cl)c1	59.5	–	–	–	–	·
O=C(c1ccc(CSc2nc3ccncc3[nH]2)cc1)N1CCN(c2cccc(Cl)c2)CC1	–	–	–	–	–	65
CC(N)c1csc(NC(=O)Nc2cccc(C(F)(F)F)c2)n1 (configuration not stated)	78.0	·	·	–	–	–
C/C=C/c1ccc([C@H]2[C@@H](CO)N(Cc3ccccn3)[C@H]2CNC(=O)CC)cc1	·	·	·	·	·	–
CCn1c2ccccc2c2cc(N=C3SC(CC(=O)Nc4ccccc4)C(=O)N3C)ccc21 (configuration not stated)	–	–	–	56	-52	·
Cc1noc(C)c1S(=O)(=O)Nc1ccc2c(c1)C(=O)N([C@@H](C)CO)C[C@@H](C)[C@@H](CN(C)Cc1ccc3c(c1)OCO3)O2	·	·	·	·	·	–
O=S(=O)(Nc1ccc(Br)cc1)c1cccc2nonc12	–	–	–	–	–	–
Cc1cn([C@@H](CCCCNC(=O)OC(C)(C)C)C(=O)NCCCCCCCCCCC(=O)N2CCN(C(=O)OC(C)(C)C)CC2)nn1	84.5	·	–	–	–	·
NC(Cc1ccccc1)c1csc(Nc2ccc(C(F)(F)F)cn2)n1 (configuration not stated)	99.9	·	·	–	–	–
c1cc(-c2cc3cc(N4CCOCC4)ccc3o2)cs1	–	·	–	–	-70.2	–
C[C@H](CO)N1C[C@H](C)[C@@H](CN(C)Cc2ccc(-c3ccccc3)cc2)Oc2c(NC(=O)c3ccc(-c4nccs4)cc3)cccc2C1=O	·	·	·	·	·	–
O=C(Cc1ccccc1)Nc1cccc(N2C(=O)C=CC2=O)c1	96.3	–	·	52.0	–	–
